# Screening data (PubChem)
# Compounds with a hit are over-represented: about 12% of the library has one in this group of screens.
# Sfp PPTase inh = blocks B. subtilis Sfp PPTase activity | Q9F4F7 | Biochemical Sfp PPTase activity, qHTS | Potency, µM, actives largely listed as inhibitors | 310,000 tested, 3.5% active | AID 1490;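 note: the enzyme is Sfp with the accession as filed and its product quenches rhodamine fluorescence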
#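 Step 1, compound plus 15 nM Sfp-PPTase, 15 min, room temperature. Step 2, add rhodamine-CoA (5 uM) and BHQ-2-YbbR (12.5 uM). Step 3, read 525/598 nm fluorescence at 0 and 30 min.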
# JMJD2A Tudor inh = blocks the human JMJD2A Tudor domain | AlphaScreen JMJD2A-Tudor / H3K4me3 peptide binding | 390,000 tested, 4.4% active | Potency, µM (series often up to 114 µM), actives largely listed as inhibitors; note: nearly all actives have a fitted effect of over 50% in size
# Target sequence (O75164 whole entry, looked up, the tested form may be a part): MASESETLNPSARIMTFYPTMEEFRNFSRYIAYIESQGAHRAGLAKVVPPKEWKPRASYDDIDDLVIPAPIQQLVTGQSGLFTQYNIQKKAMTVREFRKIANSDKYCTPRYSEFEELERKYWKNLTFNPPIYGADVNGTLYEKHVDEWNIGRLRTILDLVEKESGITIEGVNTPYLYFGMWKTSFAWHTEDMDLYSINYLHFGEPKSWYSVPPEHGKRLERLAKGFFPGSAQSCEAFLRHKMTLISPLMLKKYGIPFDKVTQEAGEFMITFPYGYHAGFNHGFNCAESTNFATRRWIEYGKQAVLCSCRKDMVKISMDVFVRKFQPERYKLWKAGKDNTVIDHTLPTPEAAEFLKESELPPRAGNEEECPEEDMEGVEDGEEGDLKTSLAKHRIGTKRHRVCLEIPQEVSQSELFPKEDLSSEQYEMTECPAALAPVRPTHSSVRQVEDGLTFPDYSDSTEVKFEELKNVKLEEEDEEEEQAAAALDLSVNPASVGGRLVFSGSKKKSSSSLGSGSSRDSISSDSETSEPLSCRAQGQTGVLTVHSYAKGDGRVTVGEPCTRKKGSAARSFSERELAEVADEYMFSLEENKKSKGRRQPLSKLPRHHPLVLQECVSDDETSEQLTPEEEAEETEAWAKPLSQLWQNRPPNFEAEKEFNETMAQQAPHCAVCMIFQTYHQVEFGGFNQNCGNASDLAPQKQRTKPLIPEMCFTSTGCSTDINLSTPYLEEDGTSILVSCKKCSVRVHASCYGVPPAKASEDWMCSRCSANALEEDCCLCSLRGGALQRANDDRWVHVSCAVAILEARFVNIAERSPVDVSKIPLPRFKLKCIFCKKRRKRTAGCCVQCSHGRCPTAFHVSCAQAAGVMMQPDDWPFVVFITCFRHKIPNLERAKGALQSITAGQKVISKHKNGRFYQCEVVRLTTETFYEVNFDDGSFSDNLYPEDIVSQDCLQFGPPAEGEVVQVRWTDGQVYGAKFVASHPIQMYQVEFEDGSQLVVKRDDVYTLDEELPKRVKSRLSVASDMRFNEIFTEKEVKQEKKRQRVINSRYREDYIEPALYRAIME
# L3MBTL1 block = L3MBTL1 (human) inhibition | Potency, µM (highest dose often 57.1 µM), actives largely listed as inhibitors | 230,000 tested, 0.66% active | AlphaScreen L3MBTL1–H3K9me1 peptide binding | Q9Y468; note: nearly all actives have a fitted effect of over 60% in size
#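 First, the protein-peptide complex forms for 30 min at room temperature (L3MBTL1 50 nM, biotinylated H3K9me1 peptide 75 nM). Next, compounds are pin-transferred and incubated 30 min. Finally, AlphaScreen beads are added and read after 30 min.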
# BAZ2B block = blocks human BAZ2B; AlphaScreen BAZ2B-H3K14Ac peptide displacement; 360,000 tested, 4.4% active; Potency, µM (top dose mostly 114 µM), actives largely listed as inhibitors; Q9UIF8; AID 504333; note: nearly all actives have a fitted effect of over 60% in size
#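 BAZ2B (50 nM) with biotin-H3(5-23)K14Ac peptide (50 nM) in PBS pH 7.4, 0.01% Tween-20, preformed 30 min, then compound 30 min at room temperature; top concentration 110uM. AlphaScreen streptavidin donor/nickel chelate acceptor beads (10 ug/mL final), 20 min dark, signal read.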
# G9a block = inhibitors of human histone lysine methyltransferase G9a; G9a H3K9 monomethylation, AlphaScreen, 2 h; Potency, µM (highest dose often 102 µM), hits mostly inhibitors; 350,000 tested, 8.8% active; note: nearly all actives have a fitted effect of over 75% in size
#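 AlphaScreen detection with an anti-monomethyl H3K9 antibody quantified product after a 2 h room-temperature reaction containing 500 nM biotinylated H3K9 peptide, 20 µM SAM and 20 nM enzyme, which had been preincubated 15 min with compound.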
# HP1b chromo inh = blocks HP1-beta chromodomain binding to methylated histone tails; AlphaScreen HP1-beta / biotin-H3K9me3 peptide binding; 390,000 tested, 0.56% active; AID 540317; P83916; Potency, µM (top dose mostly 114 µM), actives largely listed as inhibitors; note: nearly all actives have a fitted effect of over 70% in size
#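 HP1-beta protein (50 nM final) preincubated 30 min at room temperature with biotinylated H3(1-18)K9me3 peptide (50 nM) in PBS pH 7.4, 0.01% Tween-20, then compound added for 30 min. AlphaScreen streptavidin donor/nickel chelate acceptor beads (10 ug/mL final), 30 min dark, luminescence read.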
# Hits are given with their value; 0 = inactive; ? = inconclusive; - = no result shown; [ ] = dose if it differs, or a comment. Calls come from the whole dose curve; as a rule, active = well fitted curve in the direction sought with a large enough effect; inconclusive = small, poorly fitted or top-dose-only effect, or another doubt; inactive = no such curve, though single readings can be large; an effect the other way counts as inactive or inconclusive.
SMILES,Sfp PPTase inh,JMJD2A Tudor inh,L3MBTL1 block,BAZ2B block,G9a block,HP1b chromo inh
COc1ccc(OCCOC(=O)CNC(=O)c2cccc(C)c2)cc1,-,0,0,0,50µM,0
COc1ccc(NC(=O)C(Cc2c[nH]c3ccccc23)NC(=O)OC(C)(C)C)cc1 (configuration not stated),-,0,-,?,0,0
CC1(c2ccccc2)CC(C)(C)N2C(=O)C3(C(C#N)=C(N)Oc4cc(O)ccc43)c3cccc1c32 (configuration not stated),0,?,-,0,0,?
Cc1ccccc1C1c2[nH]c3ccccc3c2CCN1C(=O)c1ccc(=O)n(C)n1 (configuration not stated),0,?,0,10µM,0,0
Cc1[nH]c2ccc(F)cc2c1CCNC(=O)c1cc2cc(Cl)ccc2oc1=O,-,0,-,0,0,0
O=C(Nc1nc2nc(-c3ccccc3)cc(=O)n2[nH]1)c1ccc(Cl)cc1,-,?,-,79.4µM,?,0
O=[N+]([O-])c1cccc(S(=O)(=O)Nc2ccc(S(=O)(=O)N3CCCC3)cc2)c1,-,0,-,-,-,0
S=c1[nH]nc(Cc2ccccc2)n1Cc1ccco1,0,4µM,?,0,?,0
COc1ccc(Nc2nnc(-c3ccc(C)c(S(=O)(=O)N4CCN(C)CC4)c3)c3ccccc23)cc1,-,0,-,0,0,0
COc1ccc(Oc2ncc3nc(-c4cccs4)c(=O)n(Cc4cccs4)c3n2)cc1,0,-,-,-,0[12.7 µM],-
COc1ccc(CN2CCN(C(C)C(=O)NC(C)c3ccc(F)cc3)CC2)cc1F (configuration not stated),0,0,-,0,0,0
O=C(Cn1cnc2sc(-c3ccccc3)cc2c1=O)NCc1ccccc1,0,0,-,0,?,0
CN(Cc1cc(Cl)cc(Cl)c1O)Cc1c(O)ccc2ccccc12,-,?,-,-,-,0
O=C(c1cccs1)c1coc2ccc(O)c(CN(CCO)CCO)c12,0,0,-,0,39.8µM,0
CCC(=O)N1CCc2cc(CNC(=O)Nc3cc(OC)c(OC)c(OC)c3)ccc21,-,0,-,0,0,0
COc1ccccc1NC(=O)C1=C(C)NC(=O)NC1c1ccccc1[N+](=O)[O-] (configuration not stated),3.55µM,0,0,-,12.6µM,0
CCCOc1ccc(NC(=O)CC2C(=O)N(c3ccc(Cl)cc3)C(=O)N2CCc2ccncc2)cc1 (configuration not stated),-,0,-,0,0,0
C=CCc1c(C)nc(-c2ccccc2)nc1N/N=C(\C)c1ccccc1,45µM,0,0,0,?,0
N#C/C(=C\c1ccc(O)cc1)C(=O)NCC1CCCO1 (configuration not stated),-,0,-,0,0,0
Cc1ccc(NC(=S)NC2CCCCC2)cc1S(=O)(=O)N(C)C,0,0,?,0,40µM,0
CCOc1cccc(OCCCCn2ccnc2)c1,0,6.31µM,0,50.1µM,?,?
O/N=C1/CCCCC1c1ccccn1 (configuration not stated),0,31.6µM,0,50.1µM,?,0
COc1ccccc1Cc1nc2ccccc2nc1SCC(=O)N1CCC(C)CC1,-,0,-,0,0,0
O=C(N/N=C/c1cccc(F)c1)c1cc(-c2ccco2)nc2ccccc12,0,?,5.62µM,6.31µM,?,28.2µM
COc1cc(Cl)cc2c1Sc1ccccc1/C2=C/CCN(C)C,0,?,0,45µM,?,0
SMILES,Sfp PPTase inh,JMJD2A Tudor inh,L3MBTL1 block,BAZ2B block,G9a block,HP1b chromo inh
CC(=O)N[C@@H](CC(C)C)C(=O)N[C@@H](CCCNC(=N)N)C(=O)N[C@@H](Cc1cnc[nH]1)C(=O)N[C@@H](Cc1ccc(O)cc1)C(=O)N[C@@H](CC(C)C)C(=O)N[C@@H](CC(N)=O)C(=O)N[C@@H](CC(C)C)C(=O)N[C@@H](CC(C)C)C(=O)N[C@H](C(=O)N[C@@H](CCCNC(=N)N)C(=O)N[C@@H](CCC(N)=O)C(=O)N[C@@H](CCCNC(=N)N)C(=O)N[C@@H](Cc1ccc(O)cc1)C(N)=O)[C@@H](C)O,0,-,-,-,-,-
CC(C)(Oc1ccc([C@@H]2CC2(Cl)Cl)cc1)C(=O)O,0,-,-,-,0[21.5 µM],-
CC(C)COc1ccc(C(=O)N2CCN(CCc3ccccn3)CC2)cc1,-,0,-,0,0,0
Cc1cc(C)cc(OCC(=O)N/N=C/c2ccco2)c1,0,0,0,0,0,0
CCC(C)NC(=O)Cn1c(=O)n(Cc2ccc(C(=O)NCc3ccc(C)cc3)cc2)c(=O)c2ccccc21 (configuration not stated),-,0,-,?,0,0
O=[N+]([O-])c1nn(-c2ccc3c(c2)OCCO3)n(O)c1=NCc1ccc(F)cc1,0,35.5µM,0,35.5µM,?,?
CCN(CC)CCOC(=O)C(c1ccccc1)c1ccccc1,0,0,0,?,0,0
CC1=CC(c2ccc(Cl)cc2)n2nc(N3C(=O)CCC3=O)nc2N1 (configuration not stated),0,?,0,0,?,0
S=C(c1ccc(-c2ccc(Br)cc2)o1)N1CCCCC1,0,?,0,0,79µM,0
CN1CCN(C(=O)Nc2cccc(Cl)c2)c2cccnc21,-,0,-,0,0,0
COc1ccc(Cn2c(=O)[nH]c3cc(C(=O)NCCCN4CCCCC4)ccc3c2=O)cc1,0,0,0,0,0[2.33 µM],0
COc1ccccc1NC(=O)CSc1n[nH]c(-c2ccco2)n1,-,0,-,-,-,0
O=C(CSc1nn(-c2ccccc2)c(=S)s1)NC(=O)NCc1ccco1,0,0,-,?,14µM,0
CCC1CCC(C(=O)NNC(=O)c2cc(-c3ccco3)[nH]n2)CC1 (configuration not stated),45µM,0,0,?,14µM,0
COc1ccc(Nc2cc(C(=O)NCc3ccco3)c3ccccc3n2)cc1,0,-,0,0,0,-
CC(=O)Nc1sc(N/N=C/c2ccccc2F)nc1-c1ccc(C)cc1,0,?,0,0,14.1µM,0
CC(=O)c1ccc(S(=O)(=O)N2CCn3cccc3C2c2ccc(F)c(F)c2)cc1 (configuration not stated),-,0,-,0,?,0
O=C(Nc1ccc(C(=O)N2CCN(c3ccc(Cl)cc3)CC2)cc1)C1=CSCCO1,0,?,-,0,0,0
NC(=O)CC(NC(=O)c1cccc(Br)c1)c1ccc(N2CCC(N3CCCCC3)CC2)c([N+](=O)[O-])c1 (configuration not stated),0,0,0,0,44.7µM,0
O=C1Nc2ccccc2C1Cc1ccc(Br)cc1 (configuration not stated),-,0,-,0,0,0
COc1ccc(-c2cc(C(F)(F)F)n3ncc(C(=O)NCc4ccco4)c3n2)cc1,56µM,0,0,0,0,0
O=C(CSc1nnc(-c2cnccn2)n1Cc1ccco1)c1ccc(Cl)cc1,0,0,0,0,?,0
c1ccc(COc2ccc(OCCCN3CCCC3)cc2)cc1,0,20µM,0,50µM,6.3µM,0
Cc1ccc(C2CC(=O)NC(SCc3ccccc3)=C2C#N)o1 (configuration not stated),?,?,18µM,32µM,?,0
COc1ccc(S(=O)(=O)c2cnc(SCC(=O)Nc3cc(F)ccc3C)[nH]c2=O)cc1Cl,-,?,-,?,0,0
SMILES,Sfp PPTase inh,JMJD2A Tudor inh,L3MBTL1 block,BAZ2B block,G9a block,HP1b chromo inh
CC(=O)OCC1=C(C(=O)O)N2C(=O)[C@@H](NC(=O)Cc3cccs3)[C@@H]2SC1,0,-,-,-,?,-
COc1ccc(C(=O)N2CCN(c3ccc(C)c(C)c3)CC2)cc1OC,0,0,0,0,0,0
c1ccc(Cc2nnc3sc(-c4ccco4)nn23)cc1,0,?,0,?,35.5µM,?
CCN(CC)c1ccc(NS(=O)(=O)c2cc3[nH]c(=O)c(=O)[nH]c3cc2C)c(C)c1,-,44.7µM,-,50.1µM,14.1µM,0
Cc1cc(N2CCN(C)CC2)nc2ccc(NC(=S)N3CCCCC3)cc12,0,0,-,?,25µM,0
CCCCN(CCCC)CCNC(=O)c1cn(C)c2ccc(S(=O)(=O)N3CCOCC3)cc2c1=O,-,0,-,-,0,0
O=[N+]([O-])c1ccccc1/C=N/N1CCN(c2ccncc2S(=O)(=O)N2CCCCC2)CC1,0,35.5µM,0,31.6µM,?,?
